From PubChem BioAssay (EPA / NIEHS) come the findings set out here.

In experiment [1] the target is human Vitamin D Receptor (VDR), VDR (gene 7421) (UniProt P11473). Description: ATG_VDR_TRANS: Attagene TRANS-FACTORIAL HepG2 Assay for human Vitamin D Receptor (VDR) (AID 2283022; active = hit-call score of the fitted dose curve at least 0.9, where 1 is the maximum). A digest of the protocol:
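Multiplexed TRANS reporter in HepG2; 24 h treatment; reporter mRNA by RT-PCR plus capillary electrophoresis; upregulation scored relative to DMSO.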

The nature of experiment [2]: BSK_3C_SRB: Viability Assessment in the BioMAP Diversity Plus: 3C Assay (AID 2283023).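 Note: cells read 24 h after compound dosing; fitted both ways against DMSO so a hit may be signal rise or drop.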 As to conditions: primary human endothelial cells (HUVEC). In a few lines:
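Overt cytotoxicity is gauged in parallel confluent HUVEC cultures by SRB total-protein staining at the time of biomarker measurement, 24 h after dosing. Gain or loss of signal is fitted versus DMSO.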

Read-out in experiment [3]: Matrix Metallopeptidase 1 (MMP1), MMP1 (gene 4312)
Description: BSK_BE3C_MMP1: BioMAP Diversity Plus: BE3C Assay for Matrix Metallopeptidase 1 (MMP1) Biomarker Activity (AID 2283024). As to conditions: primary human bronchial epithelial cells; actives raise or lower the signal. In a few lines: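 Primary human bronchial epithelial cells were dosed with test chemicals, and MMP1 levels were measured by ELISA 24 h later. Data were fitted bidirectionally against DMSO as the negative control and activity baseline.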

The nature of experiment [4]: BSK_3C_Vis: BioMAP Diversity Plus: 3C Assay for Morphology Visualization (AID 2283025).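 Note: fitted both ways so gain or loss versus DMSO counts.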 Particulars: primary human endothelial cells (HUVEC). In a few lines:
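Human umbilical vein endothelial cells in the 3C system were imaged by light microscopy 24 h after chemical dosing to record cell morphology. Activity was fitted bidirectionally against DMSO as negative control and baseline; the endpoint serves as a background control.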

Read-out in experiment [5]: Pselectin, SELP (gene 6403)
Description: BSK_4H_Pselectin: BioMAP Diversity Plus: 4H Assay for Pselectin Biomarker Activity (AID 2283026). Particulars: primary human endothelial cells (HUVEC); actives raise or lower the signal. In a few lines:
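Primary human umbilical vein endothelial cells were exposed to test chemical for 24 h, then cell-surface P-selectin was quantified by ELISA. Activity was fitted bidirectionally against DMSO as negative control and baseline.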

Experiment [6] in a line: BSK_4H_SRB: Viability Assessment in the BioMAP Diversity Plus: 4H Assay (AID 2283027).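 For AC50: curves fitted both ways versus DMSO so AC50 may be loss or gain.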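 Note: cells exposed to compound for 24 h before staining.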 As to conditions: primary human endothelial cells (HUVEC). A digest of the protocol:
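Absorbance at 560 nm of SRB-stained total protein served as the viability read-out in confluent primary human umbilical vein endothelium 24 h after chemical treatment. Curves were fitted bidirectionally against DMSO as negative control.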

A short description of experiment [7]: BSK_BE3C_SRB: Viability Assessment in the BioMAP Diversity Plus: BE3C Assay (AID 2283028).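 For AC50: fitted both ways so AC50 may mark signal gain or loss versus DMSO.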 As to conditions: primary human bronchial epithelial cells. In a few lines: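 SRB total-protein staining (0.1%, after TCA fixation) of chemically dosed human bronchial epithelial primary cells at 24 h; DMSO serves as the negative control for bidirectional curve fitting.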

Read-out in experiment [8]: Urokinase-type plasminogen activator receptor (uPAR), PLAUR (gene 5329)
Nature of the experiment: BSK_4H_uPAR: BioMAP Diversity Plus: 4H Assay for Urokinase-type plasminogen activator receptor (uPAR) Biomarker Activity (AID 2283030). As to conditions: primary human endothelial cells (HUVEC); actives raise or lower the signal. A digest of the protocol: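 Endpoint derived via bidirectional curve fitting against DMSO baseline; readout was ELISA detection of uPAR on umbilical vein endothelial cells at 24 h post-treatment, with SRB-stained parallel cultures assessing cytotoxicity.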

Read-out in experiment [9]: Vascular endothelial growth factor receptor 2 (Homo sapiens) (UniProt P35968)
Description: BSK_4H_VEGFRII: BioMAP Diversity Plus: 4H Assay for Vascular endothelial growth factor receptor 2 (VEGFR2) Biomarker Activity (AID 2283031).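 For AC50: cell-surface VEGFR2 protein level quantified by ELISA.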 Particulars: primary human endothelial cells (HUVEC); actives raise or lower the signal. A digest of the protocol:
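In this multiplexed HUVEC system, biomarker ELISA was performed after 24 h chemical exposure. Parallel SRB staining (TCA fixation, 560 nm) tracked cytotoxicity; DMSO served as baseline.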

Read-out in experiment [10]: Human Leukocyte Antigen - DR isotype (HLADR), HLA-DRA (gene 3122)
Description: BSK_BE3C_HLADR: BioMAP Diversity Plus: BE3C Assay for Human Leukocyte Antigen - DR isotype (HLADR) Biomarker Activity (AID 2283032). Particulars: primary human bronchial epithelial cells; actives raise or lower the signal. In a few lines: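 Human primary bronchial epithelial cells in the BE3C system were exposed to chemicals for 24 h, after which HLA-DR levels were quantified by ELISA. Activity was fitted bidirectionally, gain or loss of signal, against DMSO as negative control and baseline.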

Read-out in experiment [11]: Vascular cell adhesion molecule 1 (VCAM1), VCAM1 (gene 7412)
Description: BSK_4H_VCAM1: BioMAP Diversity Plus: 4H Assay for Vascular cell adhesion molecule 1 (VCAM1) Biomarker Activity (AID 2283033).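 For outcome: cell-surface VCAM-1 protein measured by ELISA.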 As to conditions: primary human endothelial cells (HUVEC); actives raise or lower the signal. In a few lines:
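Primary human umbilical vein endothelial cells were exposed to chemicals for 24 h, after which VCAM-1 was quantified by ELISA. Responses were fitted bidirectionally against DMSO as negative control and activity baseline.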

Read-out in experiment [12]: Interferon-gamma inducible Protein 10 (IP10), CXCL10 (gene 3627)
Nature of the experiment: BSK_BE3C_IP10: BioMAP Diversity Plus: BE3C Assay for Interferon-gamma inducible Protein 10 (IP10) Biomarker Activity (AID 2283034). As to conditions: primary human bronchial epithelial cells; actives raise or lower the signal. In a few lines:
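Human primary bronchial epithelial cells were exposed to chemicals for 24 hours, after which IP-10 levels were measured by ELISA. Data were fitted bidirectionally against DMSO, which served as the negative control and activity baseline.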

Read-out in experiment [13]: Monokine induced gamma interferon (MIG), CXCL9 (gene 4283)
Nature of the experiment: BSK_BE3C_MIG: BioMAP Diversity Plus: BE3C Assay for Monokine induced gamma interferon (MIG) Biomarker Activity (AID 2283035).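 For outcome: MIG protein measured by ELISA in BE3C cultures after 24 h of dosing.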 As to conditions: primary human bronchial epithelial cells; actives raise or lower the signal. A digest of the protocol: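 MIG level was determined by ELISA after 24 h chemical treatment of primary human bronchial epithelial cells. Values were fitted bidirectionally with DMSO as the negative control and activity baseline.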

Read-out in experiment [14]: Transforming growth factor beta 1 (TGFb1), TGFB1 (gene 7040)
Description: BSK_BE3C_TGFb1: BioMAP Diversity Plus: BE3C Assay for Transforming growth factor beta 1 (TGFb1) Biomarker Activity (AID 2283036). Particulars: primary human bronchial epithelial cells; actives raise or lower the signal. In a few lines:
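Human primary bronchial epithelial cells (BE3C system) were dosed with chemical and TGF-b1 levels measured by ELISA at 24 h. Activity was fitted bidirectionally relative to DMSO negative control as baseline.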

Read-out in experiment [15]: urokinase plasminogen activator (uPA), PLAU (gene 5328)
Description: BSK_BE3C_uPA: BioMAP Diversity Plus: BE3C Assay for urokinase plasminogen activator (uPA) Biomarker Activity (AID 2283038).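 Note: uPA protein level quantified by ELISA in cell cultures; uPA read one day after compound addition.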 Particulars: primary human bronchial epithelial cells; actives raise or lower the signal. A digest of the protocol: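 Using confluent primary human lung bronchial epithelial cultures, we dosed chemicals, waited 24 h, then ran a uPA ELISA, fitting bidirectionally against DMSO.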

Read-out in experiment [16]: Urokinase-type plasminogen activator receptor (uPAR), PLAUR (gene 5329)
Description: BSK_BE3C_uPAR: BioMAP Diversity Plus: BE3C Assay for Urokinase-type plasminogen activator receptor (uPAR) Biomarker Activity (AID 2283039).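 Note: uPAR protein level measured by ELISA on the cells; cells exposed to compound for one day before measurement.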 Particulars: primary human bronchial epithelial cells; actives raise or lower the signal. A digest of the protocol:
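Primary human bronchial epithelial cells were dosed with chemical and harvested 24 h later; uPAR was quantified by ELISA. Activity was fitted bidirectionally against DMSO as negative control and baseline.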

Read-out in experiment [17]: Interleukin-6 (IL6), IL6 (gene 3569)
Description: BSK_CASM3C_IL6: BioMAP Diversity Plus: CASM3C Assay for Interleukin-6 (IL6) Biomarker Activity for (AID 2283040). As to conditions: primary human coronary artery smooth muscle cells; actives raise or lower the signal.

Read-out in experiment [18]: Tissue plasminogen activator (tPA), PLAT (gene 5327)
Nature of the experiment: BSK_BE3C_tPA: BioMAP Diversity Plus: BE3C Assay for Tissue plasminogen activator (tPA) Biomarker Activity (AID 2283041).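 Note: tPA level quantified by ELISA one day after compound addition.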 As to conditions: primary human bronchial epithelial cells; actives raise or lower the signal. A digest of the protocol:
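Human primary bronchial epithelial cells were dosed with chemical and tPA biomarker levels measured by ELISA 24 hours later. Activity was fitted bidirectionally against DMSO as negative control and baseline.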

Read-out in experiment [19]: Plasminogen activator inhibitor-1 (PAI1), SERPINE1 (gene 5054)
Description: BSK_BE3C_PAI1: BioMAP Diversity Plus: BE3C Assay for Plasminogen activator inhibitor-1 (PAI1) Biomarker Activity (AID 2283037). Particulars: primary human bronchial epithelial cells; actives raise or lower the signal. In a few lines:
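Human primary bronchial epithelial cells were exposed to chemical for 24 h, then PAI-1 was quantified by ELISA. Activity was fitted bidirectionally relative to the DMSO negative control baseline.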

Read-out in experiment [20]: Thrombomodulin, THBD (gene 7056)
Nature of the experiment: BSK_3C_Thrombomodulin: BioMAP Diversity Plus: 3C Assay for Thrombomodulin Biomarker Activity (AID 2283029). Particulars: primary human endothelial cells (HUVEC); actives raise or lower the signal. In a few lines:
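Primary human umbilical vein endothelial cells (3C system) were exposed to chemical for 24 h, then thrombomodulin levels were measured by ELISA. Activity was fitted bidirectionally against the DMSO negative control as baseline.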

Structures are written as SMILES. Results filed as inconclusive are left out. Active and inactive are the calls of the source. Rule for the calls, unless noted: active = hit-call score of the fitted dose curve at least 0.9, where 1 is the maximum; inactive = score below 0.9.

Sequence of human Vitamin D Receptor (VDR), VDR (gene 7421) (P11473 whole entry, looked up): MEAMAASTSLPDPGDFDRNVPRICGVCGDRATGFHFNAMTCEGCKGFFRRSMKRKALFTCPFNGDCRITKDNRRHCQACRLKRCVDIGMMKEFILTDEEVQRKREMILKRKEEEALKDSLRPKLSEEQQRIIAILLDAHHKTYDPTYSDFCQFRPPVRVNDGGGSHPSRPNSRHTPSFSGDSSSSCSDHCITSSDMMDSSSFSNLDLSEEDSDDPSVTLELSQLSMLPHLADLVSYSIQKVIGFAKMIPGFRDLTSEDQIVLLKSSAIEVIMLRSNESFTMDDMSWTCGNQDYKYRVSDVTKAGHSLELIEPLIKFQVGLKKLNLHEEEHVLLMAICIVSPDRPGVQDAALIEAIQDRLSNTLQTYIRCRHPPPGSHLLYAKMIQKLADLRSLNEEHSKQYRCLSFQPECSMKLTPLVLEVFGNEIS

`O=C(O)c1ccccc1`: the molecule was called inactive in [1], in experiment [2], in experiment [3], in experiment [4], in experiment [5] and in experiment [6]. Moreover, the outcome in experiment [7], in experiment [8], in experiment [9], in experiment [10], in experiment [11] and in experiment [12] was inactive. In addition, the result in experiment [13], in [14], in experiment [15], in experiment [16], in experiment [17] and in [18] was inactive.
For the molecule `C=CCOC(Cn1ccnc1)c1ccc(Cl)cc1Cl` (stereo not drawn), the molecule was classed as inactive in [1], in experiment [2], in [3], in experiment [5], in experiment [6] and in experiment [7]. Besides, the outcome in experiment [9], in [10], in [11], in [12], in experiment [13] and in [14] was inactive. Also, the result in [19], in experiment [15], in [16], in experiment [17] and in [18] was inactive. Also, in [4], the AC50 (commonly the concentration at which the activity in the assay is half-maximal) was 9.8 µM (active).
As for `CCC(C)OC(=O)N1CCCCC1CCO` (stereo not drawn), the result in [2], in experiment [3], in experiment [4], in experiment [5], in experiment [6] and in experiment [7] was inactive. Further, the result in experiment [8], in [9], in experiment [10], in experiment [11], in [12] and in experiment [13] was inactive. Besides, the outcome in experiment [14], in [19], in experiment [15], in [16], in experiment [17] and in experiment [18] was inactive.
For the molecule `CN(C)C(=O)Nc1ccc(Cl)c(Cl)c1`, the outcome in [2], in experiment [3], in experiment [4], in experiment [5], in experiment [6] and in experiment [7] was inactive. Besides, the outcome in [20], in [8], in experiment [9], in experiment [10], in [11] and in experiment [12] was inactive. Besides, the outcome in experiment [13], in [14], in experiment [15], in experiment [16], in experiment [17] and in experiment [18] was inactive.
For the molecule `CCCCOCCOCCOCc1cc2c(cc1CCC)OCO2`, the AC50 in experiment [2] was 21 µM (active). In addition, the outcome in experiment [3], in experiment [4], in experiment [5], in experiment [6], in experiment [7] and in [8] was inactive. Besides, the result in [9], in experiment [10], in [11], in experiment [12], in experiment [13] and in experiment [14] was inactive. Besides, the result in experiment [15], in [16], in [17] and in experiment [18] was inactive.
As to `CCCN(CCC)C(=O)SCC`, the outcome in experiment [1], in [2], in [3], in experiment [4], in experiment [5] and in [6] was inactive. Further, the outcome in experiment [7], in experiment [8], in experiment [9], in experiment [10], in experiment [11] and in [12] was inactive. Besides, the result in experiment [13], in experiment [14], in experiment [15], in [16], in experiment [17] and in [18] was inactive.
Regarding `COC(=O)c1ccccc1C(=O)O`, the result in experiment [2], in experiment [3], in [4], in experiment [5], in [6] and in [7] was inactive. The outcome in experiment [8], in experiment [9], in experiment [10], in [11], in experiment [12] and in experiment [13] was inactive. For the same molecule, the result in experiment [14], in experiment [19], in experiment [15], in experiment [16], in experiment [17] and in experiment [18] was inactive.
On to `CCC(O)=C1C(=O)CC(C(=O)O)CC1=O` (stereo not drawn), for which the outcome in experiment [2], in experiment [3], in experiment [4], in [5], in experiment [6] and in experiment [7] was inactive. Moreover, the result in experiment [8], in [9], in [10], in experiment [11], in experiment [12] and in [13] was inactive. Moreover, the result in [14], in experiment [15], in [16], in [17] and in [18] was inactive.
Turning to `CCCN(CCC)c1c([N+](=O)[O-])cc(C(F)(F)F)c(N)c1[N+](=O)[O-]`, the AC50 in experiment [2] was 30.6 µM (active); in [4] it was 16.3 µM (active); in experiment [5] it was 30.3 µM (active); in experiment [6] it was 31.5 µM (active); in [7] it was 16.4 µM (active); in experiment [8], 33.1 µM (active). For the same molecule, the AC50 was 32.3 µM (active) in experiment [9]; 11.6 µM (active) in [10]; 20 µM (active) in [11]; 32.6 µM (active) in experiment [12]; 22.9 µM (active) in experiment [13]. Also, the result in [3], in experiment [14], in experiment [15], in experiment [17] and in [18] was inactive.
